We go through nine compounds from PubChem BioAssay.

By viability is commonly meant a read-out of living cells in per cent, often relative to untreated cells. For orientation: inhibition means the relative decrease from the control value, in per cent.

Inconclusive results are not listed. The source made the active and inactive calls.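 The calls were made as follows, unless noted: active = viability increase at or above a cutoff of the median across tested compounds plus 3 SD (cut at about 8.5% in these data, passing the limit was not always enough); inconclusive = some gains above the cutoff, reason not given; inactive = the rest.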

Assay [1] is described as follows: Her2 expression decrease, cell viability multiplex – SKBR3 breast tumor cells, AlphaScreen, ATP viability, primary screen (AID 461;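 active = Her2 level under about 52% in both replicate screens, with viability over 70% of control, limit read from the data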;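 as to Her2 level: lower value means less Her2 protein in the cells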;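 as to viability: percent of carrier control wells set as 100% viability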). The following applies: SKBR3 Her2 protein level, 18-24 h, measured here: SKBR3 viability, ATP luminescence, at 10 µM. For orientation: In Alpha technology, singlet oxygen from a donor bead excites a nearby acceptor bead.
In assay [2] the target is Receptor tyrosine-protein kinase erbB-2 (Homo sapiens) (UniProt P04626). The description is as above. The following applies: 18-24 h, at 10 µM, stronger effect = lower value.
A short description of assay [3]: reduced viability of SK-BR-3 breast cancer cells – cell-based, 24 h, human, pilot screen (AID 572;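 active = viability at or below 10% of carrier control in both of two separate runs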;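 also: compound exposure lasted between 18 and 24 h rather than exactly 24 h; 100% = carrier-treated control wells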). The following applies: SK-BR-3 viability, CellTiter-Glo luminescence, at 10 µM, stronger effect = lower value.
Assay [4] is described as follows: HUVEC growth inhibition – cell-based, human, primary screen (AID 575;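 active = viability at or below 30% in both replicate assays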;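 also: 100% = median of untreated cell wells with 0.1% DMSO on each plate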). As to conditions: HUVEC proliferation, CellTiter-Glo luminescence, 72 h; at 10 µM; stronger effect = lower value. For orientation: In ATP-based viability assays light output follows the ATP content of the culture.
A short description of assay [5]: H69AR cell proliferation blockers – human, duplicate replicates, primary screen (AID 580;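 active = viability at or under a set limit in both replicates, limit being median viability minus 3 SD, cut at about 48% in these data, passing the limit was not always enough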;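 also: 100% = mean luminescence of untreated wells and 0% = no signal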). As to conditions: H69AR lung tumor cells viability, ATP luminescence, 72 h; at 10 µM; stronger effect = lower value.
Assay [6] can be described thus: MRP1 drug-resistance reversers in H69AR cells – cell-based, doxorubicin co-treatment, pilot screen (AID 601;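 active = viability loss from added drug above about 55%, and viability with drug at most 40%, in both replicates, limit read from the data, passing the limit was not always enough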). As to conditions: CellTiter-Glo, 72 h, at 10 µM; for differential viability (reversal): stronger effect = higher value.
Assay [7] is described as follows: yeast transport mutant growth inhibition pilot in 384-well plates, post-Golgi transport modulator project (AID 636; in the data active = inhibition above about 31%). As to conditions: absorbance 615 nm, about 18 h, stronger effect = higher value.
The nature of assay [8]: growth suppression of yeast trafficking mutant, preliminary HTS, modulators of trafficking downstream of Golgi apparatus project, 1536-format plate, OD 615 nm (AID 637; in the data active = inhibition above about 30%). The following applies: yeast transport mutant growth, absorbance 615 nm, 18 h; stronger effect = higher value.
The nature of assay [9]: S. cerevisiae growth inhibition in permissive medium (OD615), pilot counter-assay for S. cerevisiae lifespan shortening project, permissive growth control (AID 705;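 active = growth inhibition above 25% in both replicates, a cutoff set 3 SD above the mean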). The following applies: OD615, 24 h, at 10 µM, stronger effect = higher value.
Assay [10] in a line: S. cerevisiae growth inhibition in restrictive medium, OD615, pilot screen, restrictive growth control, yeast lifespan reduction project (AID 706;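 active = growth inhibition above a set limit, 3 SD over mean compound inhibition, in both replicates, cut at about 43% in these data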;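 also: modified DeaD lifespan yeast strain shifted to restrictive glucose medium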). The following applies: OD615, 48 h, at 10 µM, stronger effect = higher value.
A short description of assay [11]: doxorubicin toxicity protection in MRP-1 cells – H69AR cells, CellTiter-Glo, duplicate, MRP-1 activator project, pilot screen (AID 807).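 Also: compound pretreatment 18-22 h then 72 h combined with doxorubicin; 0% = doxorubicin alone and 100% = vehicle without doxorubicin.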 The following applies: H69AR viability with doxorubicin, CellTiter-Glo luminescence; at 10 µM; stronger effect = higher value.
The nature of assay [12]: viability of HCT116 without oncogenic beta-catenin – human colon tumor cells, pilot screen (AID 823;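 active = cell viability at or below a set limit in both duplicate runs, the limit being the all-compound median minus 4 SD, cut at about 23% in these data, passing the limit was not always enough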;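 also: 0% = wells killed by 20 µM Hyamine and 100% = untreated DMSO cell wells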). As to conditions: HCT116 beta-catenin knockout viability, CellTiter-Glo, 60 h; at 10 µM; stronger effect = lower value.
The nature of assay [13]: viability of PTEN-null HCT116 cells – cell-based, HCT116 clonal line, CellTiter-Glo, pilot screen (AID 824;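 active = viability at or below 27.92% in each of two runs, the all-compound median minus 4 SD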;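 also: 0% = 20 µM Hyamine control and 100% = vehicle cell control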). As to conditions: HCT116 PTEN-deleted viability, 60 h, at 10 µM, stronger effect = lower value.
Assay [14] can be described thus: RAM pathway blockade in budding yeast – dse1pr::URA3 reporter, 5-FOA selection, pilot screen (AID 869;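 active = inhibition over a set limit, the all-compound mean plus 3 SD, in both replicate runs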;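 also: 0% = DMSO wells with no growth and 100% = 10 µM 1-NA-PP1 with full growth; RAM network block rescues cells from 5-FOA so hits raise OD615 growth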). The following applies: S. cerevisiae dse1pr::URA3 5-FOA growth, OD615, 2 d; at 10 µM; stronger effect = higher value; strain carries analog-sensitive mutant Cbk1 kinase.
The nature of assay [15]: RAM signaling pathway blockade in yeast – S. cerevisiae, Pdr1DBD-CYC8 efflux-inhibited sensitized strain, primary screen (AID 1298;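 active = RAM network inhibition above 8.4% in each of two replicates, 3 SD over the compound average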;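 also: 0% = DMSO untreated cells without growth and 100% = 10 µM 1-NA-PP1 full growth; higher means more yeast growth rescued from 5-FOA killing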). The following applies: S. cerevisiae cbk1-as DSE1-URA3 strain, 5-FOA growth OD615, 2 d; at 50 µM; stronger effect = higher value.
[16] abbreviates: H69AR cells + 2 uM doxorubicin, measured here: viability with 2 uM doxorubicin, stronger effect = lower value.
[17] abbreviates: H69AR cells, compound alone cytotoxicity.

Receptor tyrosine-protein kinase erbB-2 (Homo sapiens), sequence (P04626 whole entry, looked up): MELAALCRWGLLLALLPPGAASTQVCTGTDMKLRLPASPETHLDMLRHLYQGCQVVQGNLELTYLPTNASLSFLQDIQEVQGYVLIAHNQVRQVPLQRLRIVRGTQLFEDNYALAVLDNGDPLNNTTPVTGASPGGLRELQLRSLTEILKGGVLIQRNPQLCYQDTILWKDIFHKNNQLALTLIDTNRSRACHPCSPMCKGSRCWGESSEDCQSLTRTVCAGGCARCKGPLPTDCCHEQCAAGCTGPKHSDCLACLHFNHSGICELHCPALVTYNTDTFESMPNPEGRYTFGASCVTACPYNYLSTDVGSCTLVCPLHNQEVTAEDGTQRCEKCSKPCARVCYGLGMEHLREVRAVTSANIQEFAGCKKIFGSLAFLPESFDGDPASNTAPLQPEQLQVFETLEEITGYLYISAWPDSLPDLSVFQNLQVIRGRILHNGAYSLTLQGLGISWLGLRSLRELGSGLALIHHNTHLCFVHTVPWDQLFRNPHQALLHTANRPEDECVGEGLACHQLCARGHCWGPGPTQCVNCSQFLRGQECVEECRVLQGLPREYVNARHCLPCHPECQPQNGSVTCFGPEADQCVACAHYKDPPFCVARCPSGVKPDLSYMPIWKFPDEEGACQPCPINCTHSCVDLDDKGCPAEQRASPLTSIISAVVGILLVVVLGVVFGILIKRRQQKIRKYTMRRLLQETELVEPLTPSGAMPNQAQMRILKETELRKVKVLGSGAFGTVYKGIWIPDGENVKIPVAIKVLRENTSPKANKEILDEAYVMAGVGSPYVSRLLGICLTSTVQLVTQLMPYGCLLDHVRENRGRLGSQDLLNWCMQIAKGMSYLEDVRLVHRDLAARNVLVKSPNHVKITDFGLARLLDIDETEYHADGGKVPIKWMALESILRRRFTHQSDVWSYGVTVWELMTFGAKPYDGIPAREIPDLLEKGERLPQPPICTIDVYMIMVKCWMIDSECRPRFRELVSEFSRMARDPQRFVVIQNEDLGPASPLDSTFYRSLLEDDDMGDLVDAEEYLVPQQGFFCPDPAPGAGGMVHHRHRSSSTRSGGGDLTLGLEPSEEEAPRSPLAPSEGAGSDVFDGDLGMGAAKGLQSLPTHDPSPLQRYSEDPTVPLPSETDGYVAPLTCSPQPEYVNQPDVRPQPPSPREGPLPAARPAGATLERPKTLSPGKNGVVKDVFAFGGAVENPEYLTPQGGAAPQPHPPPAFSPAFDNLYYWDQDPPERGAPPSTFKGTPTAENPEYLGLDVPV

For `COc1ccc(NC(=O)NCCN2C(=O)C3C4C=CC(C4)C3C2=O)cc1` (stereo not drawn), the viability is 96% in assay [1]; 96% (inactive) in [3]; 100% (inactive) in assay [4]; 101% (inactive) in assay [5]; 97.5% in assay [6] (setting [16]); 101% in assay [6] (setting [17]). The viability in [12] was 99.1% (inactive); in [13], 94.5% (inactive). The Her2 level in assay [2] is 91% (inactive). The differential viability (reversal) in [6] (H69AR cells + 2 uM doxorubicin) is 3.28% (inactive). The inhibition in assay [7] was -1.33% (inactive); in assay [8], 0.33% (inactive); in assay [14], 1.5% (inactive). For the same compound, the growth inhibition in assay [9] was -5.58% (inactive); in [10] it was 10.4% (inactive). The viability increase in [11] is -0.53% (inactive). In assay [15], the RAM network inhibition was -1.15% (inactive).
With `COc1ccc(OC)c(C2CC(=O)NC(SC)=C2C#N)c1` (stereo not drawn), the viability in assay [1] is 102%; in assay [3], 102% (inactive); in [4], 83.1% (inactive); in [5] it was 94.3% (inactive); in [6] (setting [16]) it was 82.8%; in assay [6] (setting [17]), 94.3%. Also, the viability was 104% (inactive) in [12] and 92.6% (inactive) in assay [13]. Further, in assay [2], the Her2 level is 94% (inactive). Besides, the differential viability (reversal) in assay [6] (H69AR cells + 2 uM doxorubicin) was 11.6% (inactive). The values for the inhibition in [7], in [8] and in [14] were -5.33% (inactive), -9.02% (inactive) and -0.015% (inactive), respectively. Besides, the growth inhibition in assay [9] was -11.4% (inactive); in assay [10] it was -5.61% (inactive). Also, in [11], the viability increase was 0.31% (inactive). In [15], the RAM network inhibition is 2.19% (inactive).
With `Cc1cccc(N2CCN(C(=O)c3cc4ccccc4oc3=O)CC2)c1C`, the viability in assay [1] was 90.5%; in [3] it was 90.5% (inactive); in [4], 98.6% (inactive); in assay [5], 100% (inactive); in assay [6] (setting [16]) it was 92%; in assay [6] (setting [17]), 100%. In addition, the viability in [12] is 88.5% (inactive); in assay [13] it was 94.3% (inactive). Moreover, the Her2 level in assay [2] is 116% (inactive). Also, the differential viability (reversal) in assay [6] (H69AR cells + 2 uM doxorubicin) was 8.08% (inactive). The inhibition in assay [7] was -6.53% (inactive); in assay [8], -7.67% (inactive); in assay [14], 0.78% (inactive). Moreover, the growth inhibition is -4.18% (inactive) in [9] and -0.595% (inactive) in assay [10]. Moreover, the viability increase in assay [11] was 1.65% (inactive). Further, the RAM network inhibition in [15] is -1.13% (inactive).
`CCOC(=O)c1[nH]c(C)c(C(=O)NC)c1C`: the viability in assay [1] is 92%; in assay [3], 92% (inactive); in [4] it was 89.7% (inactive); in assay [5], 98.8% (inactive); in assay [6] (setting [16]), 85%; in [6] (setting [17]) it was 98.8%. In addition, the viability in [12] is 109% (inactive); in assay [13], 90.8% (inactive). Moreover, the Her2 level in assay [2] was 112% (inactive). The differential viability (reversal) in assay [6] (H69AR cells + 2 uM doxorubicin) is 13.8% (inactive). The figures for the inhibition in assay [7], in assay [8] and in assay [14] were -0.26% (inactive), -1.17% (inactive) and 1.32% (inactive), respectively. For the same compound, the results for the growth inhibition in assay [9] and in assay [10] were -4.37% (inactive) and -10.2% (inactive), respectively. The viability increase in [11] was -0.95% (inactive). Further, in [15], the RAM network inhibition is -1.66% (inactive).
Take `CCN(CC)C(=O)c1ccc(CS(=O)(=O)c2ccc(OC)cc2)o1`: the viability in [1] was 84.5%; in [3] it was 84.5% (inactive); in [4], 99.2% (inactive); in [5], 87.8% (inactive); in [6] (setting [16]), 88.7%; in assay [6] (setting [17]), 87.8%. The viability was 97.4% (inactive) in assay [12] and 95.3% (inactive) in assay [13]. Besides, the Her2 level in assay [2] is 116% (inactive). Moreover, the differential viability (reversal) in [6] (H69AR cells + 2 uM doxorubicin) was -0.895% (inactive). Also, the values for the inhibition in assay [7], in assay [8] and in [14] were 1.54% (inactive), -6% (inactive) and 1.96% (inactive), respectively. In addition, the growth inhibition in assay [9] was -6.54% (inactive); in assay [10], -7.93% (inactive). In addition, the viability increase in assay [11] is -1.02% (inactive). For the same compound, the RAM network inhibition in assay [15] was 3.14% (inactive).
For `CCOc1ccccc1C(=O)Nc1nnc(CC)s1`, the viability in assay [1] was 94.5%; in assay [3], 94.5% (inactive); in [4], 114% (inactive); in [5], 97% (inactive); in assay [6] (setting [16]) it was 88.7%; in assay [6] (setting [17]) it was 97%. Moreover, the viability in [12] was 96.3% (inactive); in assay [13] it was 98.3% (inactive). Also, the Her2 level in assay [2] is 84% (inactive). Further, the differential viability (reversal) in [6] (H69AR cells + 2 uM doxorubicin) is 8.28% (inactive). The inhibition is -1.73% (inactive) in assay [7], 3% (inactive) in assay [8] and 0.31% (inactive) in assay [14]. The growth inhibition in [9] is -0.29% (inactive); in [10], 12.6% (inactive). In addition, the viability increase in assay [11] was -2.43% (inactive). In addition, the RAM network inhibition in assay [15] was 1.61% (inactive).
With `COC(=O)c1cc(OC)c(OC)cc1NC(=O)c1ccc(Br)o1`, the viability in assay [1] is 85.5%; in assay [3], 85.5% (inactive); in [4] it was 101% (inactive); in assay [5], 87.6% (inactive); in [6] (setting [16]), 93%; in [6] (setting [17]), 87.6%. The viability was 96% (inactive) in [12] and 86.1% (inactive) in [13]. Besides, the Her2 level in assay [2] is 84% (inactive). In addition, in assay [6] (H69AR cells + 2 uM doxorubicin), the differential viability (reversal) is -5.39% (inactive). Also, the inhibition was 0.13% (inactive) in assay [7], 3% (inactive) in assay [8] and 3.2% (inactive) in [14]. Moreover, the figures for the growth inhibition in [9] and in assay [10] were -14.5% (inactive) and -3.21% (inactive), respectively. Further, in assay [11], the viability increase is -0.2% (inactive). Further, the RAM network inhibition in [15] is 4.75% (inactive).
As for `Cc1onc(-c2ccccc2Cl)c1C(=O)N1CCc2ccccc21`, the viability was 87.5% in assay [1]; 87.5% (inactive) in assay [3]; 80.9% (inactive) in assay [4]; 79% (inactive) in [5]; 88.1% in assay [6] (setting [16]); 79% in [6] (setting [17]). In addition, the viability in assay [12] was 82.8% (inactive); in [13], 87.1% (inactive). Besides, the Her2 level in assay [2] is 78.5% (inactive). Further, in [6] (H69AR cells + 2 uM doxorubicin), the differential viability (reversal) is -9.1% (inactive). Also, the inhibition in assay [7] is -1.82% (inactive); in assay [8] it was -5.5% (inactive); in assay [14], 2.23% (inactive). For the same compound, the growth inhibition is -1.1% (inactive) in [9] and -8.1% (inactive) in [10]. Besides, the viability increase in assay [11] is -3.41% (inactive). Besides, in assay [15], the RAM network inhibition is 7.99% (inactive).
For the compound `Cc1ccc(C(=O)CC2(O)C(=O)N(C)c3ccc(Br)cc32)c(C)c1` (stereo not drawn), the viability in assay [1] is 85%; in assay [3] it was 85% (inactive); in assay [4], 77.7% (inactive); in assay [5], 75% (inactive); in [6] (setting [16]) it was 91.9%; in assay [6] (setting [17]), 75%. Besides, the viability in assay [12] is 71.5% (inactive); in assay [13], 74.7% (inactive). The Her2 level in [2] was 88.5% (inactive). In addition, the differential viability (reversal) in [6] (H69AR cells + 2 uM doxorubicin) was -16.9% (inactive). In addition, the inhibition was -4.13% (inactive) in assay [7], -0.83% (inactive) in [8] and 2.44% (inactive) in assay [14]. Also, the growth inhibition in assay [9] is 2.26% (inactive); in assay [10] it was 9.8% (inactive). Also, in assay [11], the viability increase is -4.61% (inactive). The RAM network inhibition in [15] was 4.59% (inactive).
